# Tests used:
# Test in all cases: DAPPL (digital affinity profiling via proximity ligation, sequencing); 10 mM Tris-HCl pH 7.5, 50 mM NaCl, 1 mM DTT, 4% glycerol, room temperature, 30 min; GST-TFs on glutathione beads, 16-mer random dsDNA library, 0.1% formaldehyde crosslink after washing; high values mean tight binding
# FLI1 = target: T1, FLI1 (Homo sapiens, UniProt Q01543 1-452); conditions: protein: recombinant; tags: N-terminal GST; dsDNA, one strand shown
# T1 sequence: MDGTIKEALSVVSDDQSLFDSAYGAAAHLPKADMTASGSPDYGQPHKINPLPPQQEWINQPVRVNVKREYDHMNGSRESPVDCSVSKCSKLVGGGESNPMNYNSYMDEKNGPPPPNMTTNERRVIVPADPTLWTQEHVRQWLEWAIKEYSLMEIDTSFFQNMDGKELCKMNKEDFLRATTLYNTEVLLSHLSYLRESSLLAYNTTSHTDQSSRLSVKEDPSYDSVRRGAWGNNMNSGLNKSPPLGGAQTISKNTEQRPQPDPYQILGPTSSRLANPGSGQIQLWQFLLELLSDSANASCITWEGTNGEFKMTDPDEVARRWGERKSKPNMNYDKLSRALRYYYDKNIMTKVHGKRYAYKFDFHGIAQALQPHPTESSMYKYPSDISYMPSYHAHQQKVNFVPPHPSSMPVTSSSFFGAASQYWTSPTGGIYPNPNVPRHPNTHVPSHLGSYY
# How it was run: (§1)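 Sequencing on an Illumina NextSeq500 followed washing, crosslinking with 0.1% formaldehyde, proximity ligation (BsaI/T4 ligase, 1 h, 37 °C) and PCR amplification of pools that had been incubated for 30 min at room temperature with 200 nmole of a random double-stranded 16-mer DNA library in Tris/NaCl/DTT/glycerol buffer. Each pool held DNA-barcoded human transcription factors, expressed in yeast as GST fusions and captured on glutathione beads, plus a tag-only sample. Binding signal is a hexamer's read frequency for a factor divided by its frequency in the tag-only sample.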
# ELK1 = target: T2, ELK1 (Homo sapiens, UniProt P19419 1-428); conditions: protein: recombinant; tags: N-terminal GST; dsDNA, one strand shown
# T2 sequence: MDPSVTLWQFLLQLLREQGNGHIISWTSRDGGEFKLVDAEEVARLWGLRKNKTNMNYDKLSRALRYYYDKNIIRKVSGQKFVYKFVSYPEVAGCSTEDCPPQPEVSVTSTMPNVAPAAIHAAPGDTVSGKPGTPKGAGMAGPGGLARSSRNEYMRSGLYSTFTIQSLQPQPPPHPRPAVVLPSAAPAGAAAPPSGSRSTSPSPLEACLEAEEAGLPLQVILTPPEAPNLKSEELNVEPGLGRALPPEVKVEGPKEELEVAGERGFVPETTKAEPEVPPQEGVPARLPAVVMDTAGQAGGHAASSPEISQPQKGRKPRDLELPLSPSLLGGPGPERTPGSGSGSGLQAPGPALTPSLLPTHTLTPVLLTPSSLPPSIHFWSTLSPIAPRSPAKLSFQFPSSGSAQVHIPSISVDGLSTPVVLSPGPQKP
# How it was run: as §1
# GABPA = target: T3, GABPA (Homo sapiens, UniProt Q06546 1-454); conditions: protein: recombinant; tags: N-terminal GST; dsDNA, one strand shown
# T3 sequence: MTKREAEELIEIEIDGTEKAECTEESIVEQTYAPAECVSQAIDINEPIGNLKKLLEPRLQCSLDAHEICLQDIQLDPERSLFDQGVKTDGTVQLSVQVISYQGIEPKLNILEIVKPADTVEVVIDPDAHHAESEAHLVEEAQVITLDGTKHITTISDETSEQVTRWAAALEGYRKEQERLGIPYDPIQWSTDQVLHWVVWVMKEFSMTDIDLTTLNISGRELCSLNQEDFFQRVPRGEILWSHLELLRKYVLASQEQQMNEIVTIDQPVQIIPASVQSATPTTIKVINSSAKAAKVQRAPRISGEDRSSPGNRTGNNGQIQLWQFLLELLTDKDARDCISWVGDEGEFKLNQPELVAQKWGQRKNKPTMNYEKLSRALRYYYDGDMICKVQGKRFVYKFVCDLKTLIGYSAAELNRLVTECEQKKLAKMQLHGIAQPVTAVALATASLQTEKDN
# How it was run: as §1
# ERG = target: T4, ERG (Homo sapiens, UniProt P11308 1-479); conditions: protein: recombinant; tags: N-terminal GST; dsDNA, one strand shown
# T4 sequence: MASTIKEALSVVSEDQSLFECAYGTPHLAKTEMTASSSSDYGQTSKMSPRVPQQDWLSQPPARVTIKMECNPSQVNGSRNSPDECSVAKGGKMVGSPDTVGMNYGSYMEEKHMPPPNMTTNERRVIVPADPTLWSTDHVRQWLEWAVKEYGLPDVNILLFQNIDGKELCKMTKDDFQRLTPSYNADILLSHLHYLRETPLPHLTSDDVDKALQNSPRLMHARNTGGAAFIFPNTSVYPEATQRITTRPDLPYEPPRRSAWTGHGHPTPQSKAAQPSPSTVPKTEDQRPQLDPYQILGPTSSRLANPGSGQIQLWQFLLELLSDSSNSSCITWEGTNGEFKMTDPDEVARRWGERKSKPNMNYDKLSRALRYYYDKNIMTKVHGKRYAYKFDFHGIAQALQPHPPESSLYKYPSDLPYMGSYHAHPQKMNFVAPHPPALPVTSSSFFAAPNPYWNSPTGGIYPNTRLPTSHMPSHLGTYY
# How it was run: as §1
# ELF1 = ELF1 (Homo sapiens, UniProt P32519 1-619); conditions: protein: recombinant; tags: N-terminal GST; dsDNA, one strand shown
# ELF1, sequence (P32519 whole entry): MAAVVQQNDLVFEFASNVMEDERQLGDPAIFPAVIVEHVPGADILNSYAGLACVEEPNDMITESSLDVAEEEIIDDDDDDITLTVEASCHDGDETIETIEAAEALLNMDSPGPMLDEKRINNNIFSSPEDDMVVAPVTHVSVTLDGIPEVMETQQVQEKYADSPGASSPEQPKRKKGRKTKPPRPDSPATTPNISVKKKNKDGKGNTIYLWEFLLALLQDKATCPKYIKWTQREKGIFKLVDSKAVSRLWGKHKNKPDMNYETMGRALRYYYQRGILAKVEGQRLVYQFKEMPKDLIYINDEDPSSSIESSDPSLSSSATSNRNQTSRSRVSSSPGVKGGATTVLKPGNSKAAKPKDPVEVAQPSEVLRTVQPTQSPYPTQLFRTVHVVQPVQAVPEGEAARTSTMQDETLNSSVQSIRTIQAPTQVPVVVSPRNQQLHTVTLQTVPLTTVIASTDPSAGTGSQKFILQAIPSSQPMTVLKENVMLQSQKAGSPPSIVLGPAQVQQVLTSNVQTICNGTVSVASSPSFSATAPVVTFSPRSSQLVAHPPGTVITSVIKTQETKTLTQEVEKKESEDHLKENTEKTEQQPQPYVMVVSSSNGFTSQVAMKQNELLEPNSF
# How it was run: as §1
# EHF = target: T5, EHF (Homo sapiens, UniProt Q9NZC4 1-300); conditions: protein: recombinant; tags: N-terminal GST; dsDNA, one strand shown
# T5 sequence: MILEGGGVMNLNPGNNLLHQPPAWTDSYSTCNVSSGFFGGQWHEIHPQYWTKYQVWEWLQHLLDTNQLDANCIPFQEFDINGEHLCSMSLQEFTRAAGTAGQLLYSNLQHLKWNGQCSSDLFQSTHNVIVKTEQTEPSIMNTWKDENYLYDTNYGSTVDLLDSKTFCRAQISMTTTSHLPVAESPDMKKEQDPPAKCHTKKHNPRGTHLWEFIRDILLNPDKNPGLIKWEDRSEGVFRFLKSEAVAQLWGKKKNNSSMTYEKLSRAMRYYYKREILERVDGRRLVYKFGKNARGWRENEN
# How it was run: as §1
# SPI1 = SPI1 (Homo sapiens, UniProt P17947 1-270); conditions: protein: recombinant; tags: N-terminal GST; dsDNA, one strand shown
# How it was run: as §1
# SPIB = SPIB (Homo sapiens, UniProt Q01892 1-262); conditions: protein: recombinant; tags: N-terminal GST; dsDNA, one strand shown
# SPIB, sequence (Q01892 whole entry): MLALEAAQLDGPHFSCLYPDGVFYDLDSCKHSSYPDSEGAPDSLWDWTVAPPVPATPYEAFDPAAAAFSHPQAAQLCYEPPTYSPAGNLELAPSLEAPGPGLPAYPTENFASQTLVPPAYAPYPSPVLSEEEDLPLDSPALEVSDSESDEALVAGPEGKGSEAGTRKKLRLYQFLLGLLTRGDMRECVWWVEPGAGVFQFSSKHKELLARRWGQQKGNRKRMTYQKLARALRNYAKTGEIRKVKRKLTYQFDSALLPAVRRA
# How it was run: as §1
# ELK3 = target: T6, ELK3 (Homo sapiens, UniProt P41970 1-407); conditions: protein: recombinant; tags: N-terminal GST; dsDNA, one strand shown
# T6 sequence: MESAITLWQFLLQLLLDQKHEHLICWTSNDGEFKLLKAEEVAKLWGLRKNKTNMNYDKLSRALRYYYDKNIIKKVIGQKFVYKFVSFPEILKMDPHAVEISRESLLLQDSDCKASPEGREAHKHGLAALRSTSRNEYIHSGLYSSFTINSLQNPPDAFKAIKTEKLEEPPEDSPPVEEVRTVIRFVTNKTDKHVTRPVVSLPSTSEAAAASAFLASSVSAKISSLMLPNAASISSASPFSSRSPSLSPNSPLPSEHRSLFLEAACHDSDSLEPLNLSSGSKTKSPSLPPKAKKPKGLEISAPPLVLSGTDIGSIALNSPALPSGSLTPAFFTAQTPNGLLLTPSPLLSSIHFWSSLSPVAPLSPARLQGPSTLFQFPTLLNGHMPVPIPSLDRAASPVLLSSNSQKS
# How it was run: as §1
# FEV = target: T7, FEV (Homo sapiens, UniProt Q99581 1-238); conditions: protein: recombinant; tags: N-terminal GST; dsDNA, one strand shown
# T7 sequence: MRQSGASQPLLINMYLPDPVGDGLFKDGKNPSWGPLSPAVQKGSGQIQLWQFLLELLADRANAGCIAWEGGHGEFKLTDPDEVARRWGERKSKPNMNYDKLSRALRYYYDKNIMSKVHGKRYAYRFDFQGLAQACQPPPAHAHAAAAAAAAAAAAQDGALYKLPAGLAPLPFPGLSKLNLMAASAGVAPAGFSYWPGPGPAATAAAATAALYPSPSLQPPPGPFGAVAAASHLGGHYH
# How it was run: as §1
# ETV5 = ETV5 (Homo sapiens, UniProt P41161 1-510); conditions: protein: recombinant; tags: N-terminal GST; dsDNA, one strand shown
# ETV5, sequence (P41161 whole entry): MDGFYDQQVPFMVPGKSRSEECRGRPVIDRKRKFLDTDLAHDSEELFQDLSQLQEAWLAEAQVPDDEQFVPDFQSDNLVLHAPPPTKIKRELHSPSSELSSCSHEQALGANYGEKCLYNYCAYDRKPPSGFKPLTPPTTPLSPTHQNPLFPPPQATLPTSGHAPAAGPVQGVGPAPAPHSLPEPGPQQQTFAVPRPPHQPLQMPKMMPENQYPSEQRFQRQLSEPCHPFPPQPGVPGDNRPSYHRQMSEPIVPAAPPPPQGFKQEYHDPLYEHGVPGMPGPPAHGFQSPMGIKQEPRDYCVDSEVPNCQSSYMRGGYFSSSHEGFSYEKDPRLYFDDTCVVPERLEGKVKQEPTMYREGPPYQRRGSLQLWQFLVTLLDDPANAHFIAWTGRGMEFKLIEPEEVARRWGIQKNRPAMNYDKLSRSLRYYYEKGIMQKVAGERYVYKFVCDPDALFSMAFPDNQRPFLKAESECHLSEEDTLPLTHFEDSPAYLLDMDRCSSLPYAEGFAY
# How it was run: as §1
# HSF1 = HSF1 (Homo sapiens, UniProt Q00613 1-529); conditions: protein: recombinant; tags: N-terminal GST; chain copies: 3; dsDNA, one strand shown
# HSF1, sequence (Q00613 whole entry): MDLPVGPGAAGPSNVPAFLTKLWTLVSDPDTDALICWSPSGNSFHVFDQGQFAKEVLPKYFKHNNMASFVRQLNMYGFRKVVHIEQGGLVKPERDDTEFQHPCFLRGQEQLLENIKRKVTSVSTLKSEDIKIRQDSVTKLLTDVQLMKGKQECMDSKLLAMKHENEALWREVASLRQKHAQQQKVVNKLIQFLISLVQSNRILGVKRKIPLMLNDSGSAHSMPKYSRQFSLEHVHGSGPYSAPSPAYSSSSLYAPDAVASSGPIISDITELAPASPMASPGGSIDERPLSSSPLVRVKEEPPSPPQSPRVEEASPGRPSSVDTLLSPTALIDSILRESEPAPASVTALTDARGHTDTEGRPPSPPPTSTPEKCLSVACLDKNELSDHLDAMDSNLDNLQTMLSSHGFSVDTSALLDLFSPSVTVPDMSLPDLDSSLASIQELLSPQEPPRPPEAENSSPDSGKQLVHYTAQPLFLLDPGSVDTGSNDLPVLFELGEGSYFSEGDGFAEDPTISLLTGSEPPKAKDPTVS
# How it was run: as §1
# SPIC = target: T8, SPIC (Homo sapiens, UniProt Q8N5J4 1-248); conditions: protein: recombinant; tags: N-terminal GST; dsDNA, one strand shown
# T8 sequence: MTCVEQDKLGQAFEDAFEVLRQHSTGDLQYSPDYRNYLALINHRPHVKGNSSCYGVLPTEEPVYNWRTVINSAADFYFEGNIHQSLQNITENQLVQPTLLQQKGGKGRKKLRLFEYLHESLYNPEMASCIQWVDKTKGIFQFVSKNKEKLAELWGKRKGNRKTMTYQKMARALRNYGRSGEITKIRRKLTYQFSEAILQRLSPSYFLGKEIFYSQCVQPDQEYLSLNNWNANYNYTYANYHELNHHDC
# How it was run: as §1
# ELF4 = ELF4 (Homo sapiens, UniProt Q99607 1-663); conditions: protein: recombinant; tags: N-terminal GST; dsDNA, one strand shown
# ELF4, sequence (Q99607 whole entry): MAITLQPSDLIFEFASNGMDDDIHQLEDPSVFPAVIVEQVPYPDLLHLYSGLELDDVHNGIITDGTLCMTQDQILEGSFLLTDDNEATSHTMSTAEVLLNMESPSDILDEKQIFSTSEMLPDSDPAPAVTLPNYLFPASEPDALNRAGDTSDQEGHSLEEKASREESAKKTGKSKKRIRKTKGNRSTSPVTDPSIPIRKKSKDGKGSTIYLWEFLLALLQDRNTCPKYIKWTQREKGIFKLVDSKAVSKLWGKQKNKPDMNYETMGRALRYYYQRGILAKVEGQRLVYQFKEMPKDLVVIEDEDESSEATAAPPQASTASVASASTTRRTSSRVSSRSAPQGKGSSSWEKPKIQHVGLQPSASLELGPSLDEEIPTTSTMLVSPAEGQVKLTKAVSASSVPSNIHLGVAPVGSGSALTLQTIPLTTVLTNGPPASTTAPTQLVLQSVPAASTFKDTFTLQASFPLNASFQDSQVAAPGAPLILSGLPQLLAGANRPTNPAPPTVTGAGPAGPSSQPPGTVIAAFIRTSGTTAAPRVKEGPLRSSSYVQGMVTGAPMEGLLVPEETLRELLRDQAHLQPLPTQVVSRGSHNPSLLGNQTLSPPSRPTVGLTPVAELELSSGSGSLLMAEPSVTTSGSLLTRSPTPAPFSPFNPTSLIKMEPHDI
# How it was run: as §1
# ELK4 = target: T9, ELK4 (Homo sapiens, UniProt P28324-2 1-405); conditions: protein: recombinant; tags: N-terminal GST; dsDNA, one strand shown
# T9 sequence: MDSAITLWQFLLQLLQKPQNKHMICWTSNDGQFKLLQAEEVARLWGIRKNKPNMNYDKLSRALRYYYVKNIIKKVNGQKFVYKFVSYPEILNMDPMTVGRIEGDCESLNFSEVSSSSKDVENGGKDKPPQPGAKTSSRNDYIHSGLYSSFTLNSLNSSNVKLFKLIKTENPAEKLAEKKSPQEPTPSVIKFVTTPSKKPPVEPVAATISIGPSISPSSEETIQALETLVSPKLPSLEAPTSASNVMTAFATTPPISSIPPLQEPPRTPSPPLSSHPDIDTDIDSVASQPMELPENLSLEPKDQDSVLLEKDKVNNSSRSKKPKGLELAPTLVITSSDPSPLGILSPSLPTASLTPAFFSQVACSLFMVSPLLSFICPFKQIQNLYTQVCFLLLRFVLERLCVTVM
# How it was run: as §1
# ETV2 = target: T10, ETV2 (Homo sapiens, UniProt O00321 1-342); conditions: protein: recombinant; tags: N-terminal GST; dsDNA, one strand shown
# T10 sequence: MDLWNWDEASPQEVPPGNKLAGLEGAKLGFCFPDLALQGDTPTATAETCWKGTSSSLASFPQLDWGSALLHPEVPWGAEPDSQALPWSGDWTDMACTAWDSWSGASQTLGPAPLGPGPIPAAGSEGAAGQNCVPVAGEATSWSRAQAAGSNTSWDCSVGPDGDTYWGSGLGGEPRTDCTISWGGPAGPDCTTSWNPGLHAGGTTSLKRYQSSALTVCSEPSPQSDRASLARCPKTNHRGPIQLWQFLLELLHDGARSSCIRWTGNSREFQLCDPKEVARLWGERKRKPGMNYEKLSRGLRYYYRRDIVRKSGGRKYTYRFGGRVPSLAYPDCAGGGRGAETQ
# How it was run: as §1
# ELF3 = target: T11, ELF3 (Homo sapiens, UniProt P78545 1-371); conditions: protein: recombinant; tags: N-terminal GST; dsDNA, one strand shown
# T11 sequence: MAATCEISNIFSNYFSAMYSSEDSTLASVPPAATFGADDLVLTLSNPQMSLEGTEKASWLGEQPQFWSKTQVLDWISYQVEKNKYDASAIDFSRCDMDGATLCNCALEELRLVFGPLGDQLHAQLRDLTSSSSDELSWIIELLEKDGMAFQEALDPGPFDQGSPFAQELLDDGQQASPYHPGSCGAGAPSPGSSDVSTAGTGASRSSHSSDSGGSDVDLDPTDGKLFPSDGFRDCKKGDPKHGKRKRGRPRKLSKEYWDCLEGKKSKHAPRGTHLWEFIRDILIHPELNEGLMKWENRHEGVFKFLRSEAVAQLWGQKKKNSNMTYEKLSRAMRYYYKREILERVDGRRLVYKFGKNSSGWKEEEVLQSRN
# How it was run: as §1
# CRX = CRX (Homo sapiens, UniProt O43186 1-299); conditions: protein: recombinant; tags: N-terminal GST; dsDNA, one strand shown
# CRX, sequence (O43186 whole entry): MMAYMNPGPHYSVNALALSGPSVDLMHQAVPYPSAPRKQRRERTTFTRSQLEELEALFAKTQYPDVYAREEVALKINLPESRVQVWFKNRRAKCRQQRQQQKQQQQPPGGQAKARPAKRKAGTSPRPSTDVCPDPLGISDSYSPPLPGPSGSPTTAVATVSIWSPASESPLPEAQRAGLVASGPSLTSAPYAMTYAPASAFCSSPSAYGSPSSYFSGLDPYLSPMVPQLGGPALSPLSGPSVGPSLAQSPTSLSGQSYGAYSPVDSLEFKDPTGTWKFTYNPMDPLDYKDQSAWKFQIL
# How it was run: as §1
# ETV1 = ETV1 (Homo sapiens, UniProt P50549 1-477); conditions: protein: recombinant; tags: N-terminal GST; dsDNA, one strand shown
# ETV1, sequence (P50549 whole entry): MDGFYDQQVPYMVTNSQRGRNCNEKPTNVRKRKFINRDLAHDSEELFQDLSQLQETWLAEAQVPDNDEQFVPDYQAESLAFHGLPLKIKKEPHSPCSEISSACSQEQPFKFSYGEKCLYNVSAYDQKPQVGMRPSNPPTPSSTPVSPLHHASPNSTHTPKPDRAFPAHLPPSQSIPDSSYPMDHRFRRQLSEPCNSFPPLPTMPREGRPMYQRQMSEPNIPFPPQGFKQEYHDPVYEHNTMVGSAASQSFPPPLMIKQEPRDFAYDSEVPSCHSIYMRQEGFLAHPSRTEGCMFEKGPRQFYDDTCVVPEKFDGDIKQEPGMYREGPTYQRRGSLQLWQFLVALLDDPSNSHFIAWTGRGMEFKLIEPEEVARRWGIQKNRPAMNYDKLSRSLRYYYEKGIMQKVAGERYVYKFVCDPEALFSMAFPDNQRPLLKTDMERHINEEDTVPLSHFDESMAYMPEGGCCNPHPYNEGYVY
# How it was run: as §1
sequence,measurement,setting,value
GTTCTA,binding signal,FLI1,"1.16 fold enrichment (6-mer frequency, TF over GST control)"
same,binding signal,ELK1,"1.28 fold enrichment (6-mer frequency, TF over GST control)"
same,binding signal,GABPA,"1.22 fold enrichment (6-mer frequency, TF over GST control)"
same,binding signal,ERG,"1.24 fold enrichment (6-mer frequency, TF over GST control)"
same,binding signal,ELF1,"1.31 fold enrichment (6-mer frequency, TF over GST control)"
same,binding signal,EHF,"1.12 fold enrichment (6-mer frequency, TF over GST control)"
same,binding signal,SPI1,"1.12 fold enrichment (6-mer frequency, TF over GST control)"
same,binding signal,SPIB,"1.32 fold enrichment (6-mer frequency, TF over GST control)"
same,binding signal,ELK3,"1.23 fold enrichment (6-mer frequency, TF over GST control)"
same,binding signal,FEV,"1.26 fold enrichment (6-mer frequency, TF over GST control)"
same,binding signal,ETV5,"1.18 fold enrichment (6-mer frequency, TF over GST control)"
same,binding signal,HSF1,"2.94 fold enrichment (6-mer frequency, TF over GST control)"
same,binding signal,SPIC,"1.37 fold enrichment (6-mer frequency, TF over GST control)"
same,binding signal,ELF4,"1.31 fold enrichment (6-mer frequency, TF over GST control)"
same,binding signal,ELK4,"1.2 fold enrichment (6-mer frequency, TF over GST control)"
same,binding signal,ETV2,"1.17 fold enrichment (6-mer frequency, TF over GST control)"
same,binding signal,ELF3,"1.27 fold enrichment (6-mer frequency, TF over GST control)"
same,binding signal,CRX,"1.59 fold enrichment (6-mer frequency, TF over GST control)"
same,binding signal,ETV1,"1.11 fold enrichment (6-mer frequency, TF over GST control)"

# From publication PMC7862700, “An all-to-all approach to the identification of sequence-specific readers for epigenetic DNA modifications on cytosine”
